# Columns and labels:
# Assay in all cases: PBM binding z-score (relative to random genomic background probes); higher = stronger binding; sequences stand for … in GC…GCGATTGACAGCGTAGAATGAAGG
# [1] = tested on: FXR:RXRa (NR concentration 270 nM, RXRa partner concentration 90 nM)
# Outline: (§1)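 Regression normalization was applied to scanned fluorescence from custom Agilent 4×180K protein-binding microarrays. Before scanning, arrays were incubated 1 h with ligand-free nuclear receptor dimers, and binding was detected with antibodies against each partner (one per run). Binding z-scores use the random background probes as reference.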
# [2] = tested on: LXRa:RXRa (NR concentration 270 nM, RXRa partner concentration 90 nM)
# Outline: as §1
# [3] = tested on: LXRa homodimer (NR concentration 270 nM)
# Outline: as §1
# [4] = tested on: LXRb:RXRa (NR concentration 270 nM, RXRa partner concentration 90 nM)
# Outline: as §1
# [5] = tested on: LXRb homodimer (NR concentration 270 nM)
# Outline: as §1
# [6] = tested on: PPARa:RXRa (NR concentration 270 nM, RXRa partner concentration 90 nM)
# Outline: as §1
# [7] = tested on: PPARg:RXRa (NR concentration 180 nM, RXRa partner concentration 90 nM)
# Outline: as §1
# [8] = tested on: PPARg:RXRa 270nM:90nM, anti-RXR (NR concentration 270 nM, RXRa partner concentration 90 nM)
# Outline: as §1
# [9] = tested on: PPARg:RXRa 30nM:10nM, anti-RXR (NR concentration 30 nM, RXRa partner concentration 10 nM)
# Outline: as §1
# [10] = tested on: PPARg:RXRa 90nM:30nM, anti-RXR (NR concentration 90 nM, RXRa partner concentration 30 nM)
# Outline: as §1
# [11] = tested on: PPARg:RXRa DBDmut IVT, anti-RXR (DBD mutation: RXRa K156A/R161A, NR concentration 270 nM, RXRa partner concentration 90 nM)
# Outline: as §1
# [12] = tested on: PPARg:RXRa IVT, anti-PPARg (NR concentration 270 nM, RXRa partner concentration 90 nM)
# Outline: as §1
# [13] = tested on: PPARg DBDmut:RXRa IVT, anti-PPARg (DBD mutation: PPARg1 K132A/R137A, NR concentration 270 nM, RXRa partner concentration 90 nM)
# Outline: as §1
# [14] = tested on: PPARg DBDmut IVT, anti-PPARg (DBD mutation: PPARg1 K132A/R137A, NR concentration 270 nM)
# Outline: as §1
# [15] = tested on: PPARg homodimer (NR concentration 180 nM)
# Outline: as §1
# [16] = tested on: PXR:RXRa (NR concentration 270 nM, RXRa partner concentration 90 nM)
# Outline: as §1
# [17] = tested on: PXR homodimer (NR concentration 270 nM)
# Outline: as §1
# [18] = tested on: RARa:RXR (NR concentration 270 nM, RXRa partner concentration 90 nM)
# Outline: as §1
# [19] = tested on: RARa homodimer (NR concentration 270 nM)
# Outline: as §1
# [20] = tested on: RARb:RXRa (NR concentration 270 nM, RXRa partner concentration 90 nM)
# Outline: as §1
Sequence,PBM binding z-score [1],PBM binding z-score [2],PBM binding z-score [3],PBM binding z-score [4],PBM binding z-score [5],PBM binding z-score [6],PBM binding z-score [7],PBM binding z-score [8],PBM binding z-score [9],PBM binding z-score [10],PBM binding z-score [11],PBM binding z-score [12],PBM binding z-score [13],PBM binding z-score [14],PBM binding z-score [15],PBM binding z-score [16],PBM binding z-score [17],PBM binding z-score [18],PBM binding z-score [19],PBM binding z-score [20]
CCGAGTAGGTTATGGGGCATTCCGGCAACGGTGA,0.0637,0.227,-0.224,0.574,-0.279,1.97,3.05,4.51,1.83,3.99,3.2,3.14,0.204,-0.0547,0.995,-0.218,-0.17,0.0767,0.0897,0.966
GCGACTTGGGCATCAGCAGGTTACCATAACTTAA,-0.439,-0.445,-0.567,-0.214,-0.905,-0.0723,0.0729,-0.529,-0.585,-0.893,-0.319,-0.238,-1.02,-0.802,-0.13,-0.0644,-0.495,0.232,-0.904,0.00104
ATCGAAAGTTCGTGAGGTGAGTATACAGAAAGGC,1.21,1.26,0.0798,0.398,-0.197,1.88,0.759,0.561,0.146,0.655,-1.13,0.316,0.654,0.402,0.342,1.08,0.69,1.39,0.453,2.17
CCTACTGGGCCACGACAGGTCATTGATTCAGTGA,0.777,2.99,1.75,1.48,-0.349,2.68,2.81,2.84,0.448,1.68,5.23,5.51,1.69,-0.106,0.946,1.97,0.00199,2.15,-0.183,2.01
CCAGACAGGTGAGAAGGTGACTCAGCCTCGATTA,0.0148,-0.0121,-0.103,0.201,-0.178,0.868,0.495,0.694,-0.409,0.222,1.19,0.996,0.0696,-0.454,0.821,-0.175,0.603,0.235,0.708,1.02
TCATATAGGTAAATGCTAGTTGAAAGTCCGATCT,0.79,0.719,0.081,0.689,-0.0232,1.09,0.625,1.79,3.76,2.81,4.01,2.25,1.08,1.1,0.913,0.488,0.757,0.405,1.01,0.37
CTACCAAGGTGAACAAGGGCGTTGATTACTATTC,0.636,0.274,-0.543,0.44,-0.701,1.39,0.678,0.967,-0.0752,0.624,2.71,2.55,-0.498,0.223,0.114,0.993,-0.0327,0.539,-0.306,1.81
TCTTGTAGATCAATAGAGCTTAAGAAAGTGCGCT,-0.769,-0.425,-0.995,-0.356,-0.706,0.188,-0.467,0.973,2.31,1.85,1.24,0.112,-0.281,0.00059,-0.672,-0.158,-0.534,-0.251,-1.02,-0.557
CCTACTGGGCCATTCAGAGGTCATTGACCATATG,3.07,4.59,6.66,3.95,0.537,3.86,2.55,3.37,1.07,2.25,4.24,4.24,0.0159,0.229,2.02,4.93,2.23,4.52,0.388,3.17
ACTAGCAGGCCAAGGGTCACTTAAGATTAGTCCG,2.62,2.89,0.394,3,-0.323,4.28,8.13,7.44,5.78,8.65,1.3,3.66,0.182,-0.252,2.04,3.33,-0.0435,4.13,0.362,3.39
CTCGTAAGGTCGTGCTCAGGTGAGTATACCAAAC,3.16,2.44,-0.206,1.97,0.357,3.48,0.721,1.85,0.398,1.07,0.319,1.17,0.192,0.162,1.03,2.23,-0.00148,3.61,-0.224,2.83
GCTAGTTGGTCAGTAAAAAGTCACACACCGGTCG,0.351,0.195,0.138,-0.0134,-0.0534,0.217,0.434,0.856,0.159,0.726,0.793,0.0874,0.0294,0.69,0.862,0.0868,-0.328,0.255,0.758,0.863
ACTATTAGTTGACTTAGGCCAACCGATACGACGC,0.313,0.281,0.278,0.209,1.1,0.0554,1.05,0.478,0.505,0.622,0.581,0.623,1.41,1.22,1.1,0.168,0.397,0.152,0.685,0.896
GCATATAGGTAATACAAGGGGAAAGTCCGATTGT,0.256,0.159,0.0811,-0.078,-0.118,0.754,0.908,0.64,0.337,0.269,4.01,2.14,0.831,0.956,0.379,-0.118,0.0351,0.489,0.339,-0.122
ACTAGTTGATCAGCTGAGGTCACACACAATTCGG,3.31,2.93,1.91,3.51,0.605,3.89,1.6,2.33,0.574,1.42,0.672,2.14,0.806,1.68,2.57,4.97,2.19,4.95,0.417,3.22
CCTAGCAGGCCAATCTGGTTCACTCAAGGCTTGA,-0.121,0.131,-0.596,-0.16,-0.887,0.0157,-0.419,-0.488,-0.776,-0.865,1.85,0.21,-1.28,-0.685,-0.281,0.784,-0.545,0.161,-0.882,0.201
ATCTCTAGGTAACAAGTTAAGTGAAAGAGAGGAC,0.803,0.557,0.231,0.236,0.69,1.55,2.23,3.1,1.59,2.7,3.26,2.85,1.87,1.54,0.926,0.289,0.574,0.842,0.894,0.723
CGAAGGAGGGCATGAGTTGATAGCAAATGCCGAT,-0.0276,-0.0888,-0.504,-0.073,-0.785,0.988,1.13,1.1,0.326,0.97,2.57,2.1,0.0677,-0.445,0.352,0.02,-0.165,0.152,-0.898,1.53
TTACCAAGGTGAGCAGAGGTCGTTGATCCAACTC,1.14,1.86,-0.283,1.37,-0.627,2.38,2.17,2.89,0.857,2.68,0.947,2.49,-0.426,-0.173,0.497,4.23,-0.112,2.23,-0.99,1.99
GCGACTGGGGCATCAGCAGGTTAGCATAACTTAA,-0.723,-0.775,-0.738,0.063,-1.51,0.705,0.575,0.572,-0.512,0.0276,3.62,2.57,-1.06,-1.09,-0.262,-0.392,-0.845,-0.492,-0.942,0.511
CCTACTGGGCCAAAGGTCATTTATTCCAATGCTC,4.91,5.02,5.54,5.19,1.7,6.68,12.4,10.4,11,11.5,5.13,6.94,0.54,0.179,5.03,5.54,1.8,6.34,2.22,4.25
TCTTGTAGATCAGCAGGTTAAGAACGCTGGCCAA,-0.138,-0.0946,-0.388,0.178,-0.52,0.745,-0.296,1.38,2.39,1.59,1.41,0.294,-0.675,-0.754,-0.66,-0.00865,-0.543,0.211,-0.75,0.0804
TCCGACAGGTGAAGGTAACTCAGGTACGCAGTCG,0.658,1.48,-0.467,0.558,-0.785,0.847,0.493,1.09,2.1,1.34,1.51,1.05,-0.595,-0.742,-0.0885,0.293,-0.308,0.63,-0.702,0.858
ACTAGCAGGCCAAGTTTGGGTCGCTCAAACAAAG,-0.398,-0.635,-0.922,-0.551,-0.759,-0.185,-0.746,-0.638,-1.08,-1.15,0.683,0.332,-0.842,-0.527,-0.566,-0.33,-0.606,-0.147,-1.09,0.491
CCCGAAAGGTCGGTTGAGGTGAGTATACGGATAA,3.38,2.22,0.406,1.69,0.134,2.76,0.61,1.12,0.00163,0.671,0.203,0.845,-0.316,-0.0998,1.28,3.49,0.481,2.51,0.922,3.33
ATATGTAGGTTAAGGCTCATTCAGGTTGGTTCGC,0.549,0.861,0.334,0.683,0.0062,3.43,5.54,5.46,2.91,5.15,7.51,7.12,5.15,3.53,2.08,0.38,0.413,0.411,0.882,1.02

# From the supplement of paper PMC6555819
